These results are taken from PubChem BioAssay (NCI).

The panel holds about 79,000 compounds, 15% with a hit somewhere; the sample as a whole holds those more often. Activity calls are given as the source filed them. Rule as the data show it: active = growth inhibition above about 70%; inactive = the rest.

One assay in a line: NCI Yeast Anticancer Drug Screen. Data for the mec2-1 strain (AID 157). The settings on record: S. cerevisiae mec2-1 strain, at 50.0 µM, stronger effect = higher value. In a few lines:
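Compounds were applied to mec2-1 yeast cells. Their growth was then compared with that of vehicle-treated cultures to give growth inhibition.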
On to `Nc1nc(Cl)cc(NCC2(CO)CC(CCCc3ccccc3)C2)n1` (configuration not stated), for which the growth inhibition was -6.6% (inactive).
Regarding `Nc1nc(-c2cc3cc(Cl)ccc3o2)cs1`, the growth inhibition is -6.7% (inactive).
As for `O=C(N(c1ccc(Cl)cc1)c1ccc(Cl)cc1)C(Cl)(Cl)Cl`, the growth inhibition was 5.7% (inactive).
`NC(CSSCC(N)C(=O)Nc1ccc2ccccc2c1)C(=O)Nc1ccc2ccccc2c1` (configuration not stated): the growth inhibition was 91.7% (active).
On the same count and under the same terms, in the case of `O=C/C=C/c1cc([N+](=O)[O-])ccc1Cl` it was 79.5% (active).
For the molecule `COc1cc(C(c2cc3c(cc2OC(C)=O)OCO3)C(C(C)=O)C(C)=O)cc(OC)c1OC(C)=O` (configuration not stated), the growth inhibition is 5% (inactive).
Turning to `CCCCc1ccc(Nc2nc(N)c3[nH]cnc3n2)cc1`, the growth inhibition is 84% (active).
As for `O=C(O)/C=C/C(=O)Nc1cccc2ccccc12`, the growth inhibition was 35.9% (inactive).
`Cc1cc(O)c(C(=O)/C=C/c2ccnc3ccccc23)c(=O)o1`: the growth inhibition was -6.65% (inactive).
Still for that read-out and setting: in the case of `ONC1=Nc2ccccc2OCc2cc(Br)c(Br)cc2COc2ccccc2N=C1NO` it was 91.1% (active); in that of `NNC(=O)c1ccc(N)cc1O`, -13.8% (inactive); in that of `O=C(N/C(=C\c1ccc2c(c1)OCO2)c1nc2ccccc2s1)c1ccccc1`, 97.9% (active).
On to `CC1=NN(C(=O)c2ccncc2)C(=O)C1N=Nc1ccc(C)c([N+](=O)[O-])c1` (configuration not stated), for which the growth inhibition was 19.4% (inactive).
Regarding `COc1ccc2nc3cc(Cl)ccc3c(Nc3nccs3)c2c1`, the growth inhibition is 70% (active).
Turning to `S=C(S)NCCN1CCNCC1`, the growth inhibition was -38.1% (inactive).
Regarding `ClCc1nc2ccccc2c2ccccc12`, the growth inhibition is 20.8% (inactive).
`ClC1=C(Cl)C(Cl)(C(Cl)(Cl)Cl)C(Cl)=C1Cl`: the growth inhibition is 99.6% (active).
Consider `FC(F)(F)COP1(OCC(F)(F)F)=NP(OCC(F)(F)F)(OCC(F)(F)F)=NP(c2ccccc2)(c2ccccc2)=N1`, for which the growth inhibition is 25.4% (inactive).
Still for that read-out and setting: under `CC(C)c1c(P(=O)(c2ccccc2)c2ccccc2)n(C)c2ccccc12` stands 89.5% (active); under `CN(CCC1CCCCC1)CCC1CCCCC1`, 80.3% (active).
For `Cc1nc(Cl)nc(N)c1[N+](=O)[O-]`, the growth inhibition is 44.1% (inactive).
As for `Nc1ccc2[nH]c3ccccc3c2c1`, the growth inhibition was -17.6% (inactive).
Still for that read-out and setting: under `COc1ccc(NC(=O)CSC(N)=O)cc1` stands 23.2% (inactive).

A short description of another assay: NCI Yeast Anticancer Drug Screen. Data for the sgs1 mgt1 strain (AID 161).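 Also: 0% = growth of cultures given vehicle only.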 The settings on record: S. cerevisiae sgs1 mgt1 strain, at 5.0 µM (retest, dose inferred, filed as 0.5), stronger effect = higher value. In a few lines:
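Growth of a repair-deficient yeast mutant was monitored after compound treatment and expressed as inhibition relative to vehicle-treated cultures.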
For `CCC(c1ccccc1)N1C(=O)c2ccccc2S1(=O)=O` (configuration not stated), the growth inhibition was -1% (inactive).
Consider `Cc1ccc2cc3ccccc3c(-c3ccccc3)c2c1`, for which the growth inhibition is 6% (inactive).
As to `CC(=O)Oc1ccc(C)cc1C(C)(C)C`, the growth inhibition was -2% (inactive).
The same measure, in the same setting: in the case of `CCCCCCCCCCC[N+](C)(C)CCCCCC[N+](C)(C)CCCCCCCCCCC` it was 99% (active).
The same measure, in the same setting: in the case of `CCN(CC)CCCNc1nc(NCCCN(CC)CC)c2nc(-c3ccccc3)c(-c3ccccc3)nc2n1` it was -2% (inactive); in that of `O=[N+]([O-])c1cnc(Sc2cncc[n+]2[O-])s1`, 99% (active); in that of `O=c1[nH]c(=O)c2cc([N+](=O)[O-])cc([N+](=O)[O-])c2[nH]1`, 12% (inactive).
Consider `O=C(NC(=O)C(F)(F)F)Nc1ccc(Cl)cc1`, for which the growth inhibition was 1% (inactive).
Regarding `O=[N+]([O-])c1ccc(S)c(Cl)c1`, the growth inhibition is 28% (inactive).
Consider `CS(=O)(=O)n1c(C(O)c2ccccc2)nc2ccccc21` (configuration not stated), for which the growth inhibition is 2% (inactive).
For `O=C(NCc1ccccc1)C1C(=O)N(Cc2ccccc2)C(=O)/C1=N/O` (configuration not stated), the growth inhibition was -14% (inactive).
As for `C[n+]1c(/C=C/c2ccccc2Cl)sc2ccccc21`, the growth inhibition is 52% (inactive).
For `CC(=O)c1ccc(Cl)c(N=Cc2cc(Br)ccc2O)c1`, the growth inhibition is 57% (inactive).
Take `O=C(c1ccc(Cl)cc1)c1ccc([N+](=O)[O-])cc1`: the growth inhibition is 4% (inactive).
Same read-out and setting: under `Nc1ccc2c(c1)[nH]c(=O)c1cc(Cl)c(Cl)cc12` stands 49% (inactive); under `COc1ccc(C2CC(c3c(O)ccc4ccccc34)=NN2)cc1OC` (configuration not stated), -6% (inactive); under `CC[N+]1(C)CCC(O)(c2ccc(Cl)c(Cl)c2)C(C(=O)c2ccc(Cl)c(Cl)c2)C1` (configuration not stated), 11% (inactive).
Take `Nc1nc(Cl)cc(NCC2(CO)CC(CCCc3ccccc3)C2)n1` (configuration not stated): the growth inhibition was 6% (inactive).
As to `Nc1nc(-c2cc3cc(Cl)ccc3o2)cs1`, the growth inhibition is 39% (inactive).
Take `O=C(N(c1ccc(Cl)cc1)c1ccc(Cl)cc1)C(Cl)(Cl)Cl`: the growth inhibition was 14% (inactive).
Take `NC(CSSCC(N)C(=O)Nc1ccc2ccccc2c1)C(=O)Nc1ccc2ccccc2c1` (configuration not stated): the growth inhibition was 54% (inactive).
On to `O=C/C=C/c1cc([N+](=O)[O-])ccc1Cl`, for which the growth inhibition is -59% (inactive).
Regarding `COc1cc(C(c2cc3c(cc2OC(C)=O)OCO3)C(C(C)=O)C(C)=O)cc(OC)c1OC(C)=O` (configuration not stated), the growth inhibition was -5% (inactive).
Still for that read-out and setting: under `CCCCc1ccc(Nc2nc(N)c3[nH]cnc3n2)cc1` stands 18% (inactive).
